From PubChem BioAssay AID1259417 (TB Discovery Research, Infectious Disease Research Institute, 2018)
Screen size: about 1,100 compounds; about 760 (69%) were called active. No rule for the calls is given here. The set was probably picked from earlier hits. The list shows a part of the results.

Assay: M. tuberculosis growth inhibition, HTS (AID 1259417);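 also: bacteria grown with compound for 5 days at 37 °C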
Details: stronger effect = higher value, concentration not given here
[1] = M. tuberculosis DsRed fluorescence growth inhibition
[2] = M. tuberculosis growth inhibition

COc1ccc(NC(=O)C(Cc2c[nH]c3ccccc23)NC(C)=O)cc1 (stereo not given)
inhibition [1]: 93.6% (active) | inhibition [2]: 90.1%

CC(Oc1ccc(C(=O)NCCc2ccccc2)cc1)C(=O)OCc1ccccc1 (stereo not given)
inhibition [1]: 36.1% (active) | inhibition [2]: 55.5%

Cc1ccc(-c2nnc(SCC(=O)Nc3cc(C)on3)o2)cc1
inhibition [1]: 2.19% (active) | inhibition [2]: 50.5%

Cc1ccc2sc(N(CCCn3ccnc3)C(=O)c3cccs3)nc2c1C
inhibition [1]: 98.3% (active) | inhibition [2]: 99.1%

O=C(CSc1nnc(Cc2ccccc2)o1)NCCc1ccccc1
inhibition [1]: 63.5% (active) | inhibition [2]: 42%

CCn1ccnc1CN(C)Cc1cn(-c2ccc(C)cc2)nc1-c1cccc(C)c1
inhibition [1]: 14.8% (inactive) | inhibition [2]: 8.21%

CCOC(=O)Cn1cc(C=C(C#N)c2nc3ccc(OC)cc3[nH]2)c2ccccc21
inhibition [1]: -3.18% (inactive) | inhibition [2]: 0.813%

CCOC(=O)c1sc(NC(=O)c2c(F)c(F)c(F)c(F)c2F)c(C(=O)OCC)c1C
inhibition [1]: 93.8% (active) | inhibition [2]: 88.9%

C[n+]1c2n(c3ccccc31)N=C(c1cc(C(C)(C)C)c(O)c(C(C)(C)C)c1)CS2
inhibition [1]: -2.19% (inactive) | inhibition [2]: 3.98%

CC(C)c1ccc(-c2csc(NC(=O)c3ccc4c(c3)OCCO4)n2)cc1
inhibition [1]: -4.25% (inactive) | inhibition [2]: -26.1%

Cc1ccc2sc(NNC(=O)C3COc4ccccc4O3)nc2c1C (stereo not given)
inhibition [1]: -2.21% (inactive) | inhibition [2]: -8.62%

O=C(CSc1ccc(Cl)cc1)Nc1ccc(Br)cn1
inhibition [1]: 2.64% (active) | inhibition [2]: 38%

COC(=O)c1sccc1NC(=O)c1c(F)c(F)c(F)c(F)c1F
inhibition [1]: 99.1% (active) | inhibition [2]: 97.7%

COc1cc(C(=O)Nc2sc3c(c2C(=O)NCC2CCCO2)CCC3)cc(OC)c1OC (stereo not given)
inhibition [1]: -3.52% (inactive) | inhibition [2]: -31.7%

Cn1c(Sc2ccc([N+](=O)[O-])c3cccnc23)nnc1-c1ccccc1
inhibition [1]: 12% (inactive) | inhibition [2]: 20.3%

COc1ccc(Cl)cc1NC(=O)CC12CC3CC(CC(C3)C1)C2
inhibition [1]: 10.7% (inactive) | inhibition [2]: 2.06%

COc1ccc(Nc2ccccc2N)cc1
inhibition [1]: 96% (active) | inhibition [2]: 97.4%

O=C(Nc1ccc(-c2nc3ccccc3c(=O)o2)cc1)c1ccccc1I
inhibition [1]: 78.1% (active) | inhibition [2]: 85.2%

c1ccc(COc2ccccc2CNC23CC4CC(CC(C4)C2)C3)cc1
inhibition [1]: 22.3% (inactive) | inhibition [2]: 3.79%

CCOC(=O)c1c(NC(=O)COc2ccc(C(C)C)cc2)sc2c1CCC2
inhibition [1]: 44.6% (active) | inhibition [2]: 99.6%

COc1ccc(Cl)c2sc(N(CCCn3ccnc3)C(=O)c3cccs3)nc12
inhibition [1]: 59.9% (active) | inhibition [2]: 61.3%

Cc1cccc(N2CCN(C3=NC(=O)C(=C4CCCCC4)S3)CC2)c1
inhibition [1]: 84.8% (active) | inhibition [2]: 77.9%

COc1ccc2nc(C)cc(SCC(=O)OC(C)C)c2c1
inhibition [1]: 89.3% (active) | inhibition [2]: 99.6%

COC(=O)COc1ccc(C=C(C#N)c2nc3ccccc3[nH]2)cc1
inhibition [1]: 59.4% (active) | inhibition [2]: 79.9%

Cc1ccc2nc(NCc3ccccc3)[nH]c2c1
inhibition [1]: 43% (active) | inhibition [2]: 23.1%

Cc1cc(NS(=O)(=O)c2ccc(NC(=O)c3ccc(C(C)(C)C)cc3)cc2)no1
inhibition [1]: 19.1% (inactive) | inhibition [2]: 12.2%

CCC(OC(C)=O)c1ccc(OC(C)=O)c(OC)c1 (stereo not given)
inhibition [1]: 99.1% (active) | inhibition [2]: 90.6%

CC(=O)c1ccc(NC(=O)Nc2cc(OCC(F)(F)F)cc(OCC(F)(F)C(F)F)c2)cc1
inhibition [1]: 1.19% (inactive) | inhibition [2]: 22.7%

Cc1c(C)n2c3c(=O)[nH]c(=O)n(C)c3nc2n1-c1ccccc1O
inhibition [1]: 97.2% (active) | inhibition [2]: 92.8%

CCOC(=O)COc1ccc2cc(-c3nc4ccccc4s3)c(=O)oc2c1
inhibition [1]: 88.6% (active) | inhibition [2]: 86.2%

Cc1cccc(C(=O)Nc2nnc(C3=COCCO3)o2)c1
inhibition [1]: 8.04% (inactive) | inhibition [2]: 3.45%

COc1cccc(N2CCN(Cc3nc(N)nc(Nc4ccc(C)c(Cl)c4)n3)CC2)c1
inhibition [1]: 9.68% (inactive) | inhibition [2]: 23.6%

CCc1ccc(/C=C/C(=O)C2C(=O)c3ccccc3C2=O)cc1
inhibition [1]: 100% (active) | inhibition [2]: 99.5%

CCCCNC(=O)COC(=O)c1cc(Br)ccc1Cl
inhibition [1]: 11.3% (active) | inhibition [2]: 63.4%

CCOC(=O)COc1ccc(C(=O)NC2CCCCC2)cc1
inhibition [1]: 1.79% (inactive) | inhibition [2]: -15.3%

Cc1cccc(OCC(O)CN2CCN(CCN3C(=O)c4cccc5cccc(c45)C3=O)CC2)c1C (stereo not given)
inhibition [1]: 3.21% (inactive) | inhibition [2]: -19.3%

CCOC(=O)COc1c(Cl)cc(C=C(C#N)c2nc3ccc(OC)cc3[nH]2)cc1Cl
inhibition [1]: 45.4% (active) | inhibition [2]: 50.3%

Cc1ccc(-c2nnc(NC(=O)c3ccc([N+](=O)[O-])s3)o2)c(C)c1
inhibition [1]: 41.9% (active) | inhibition [2]: 72.9%

Cc1cccc(N2CCN(c3ncnc4sc5c(c34)CCCC5)CC2)n1
inhibition [1]: 7.93% (inactive) | inhibition [2]: -17.2%

COc1cc(NC(=O)C(Cl)Cl)c(OC)cc1Cl
inhibition [1]: 7.63% (inactive) | inhibition [2]: 4.68%

CC1=NN(c2nc3ccccc3s2)C(=O)C1Cc1cccc2ccccc12 (stereo not given)
inhibition [1]: -2.3% (inactive) | inhibition [2]: 21.1%

CCOC(=O)c1cc(-c2ccccc2)sc1NC(=S)NC1CCN(Cc2ccccc2)CC1
inhibition [1]: 18.5% (inactive) | inhibition [2]: 1.16%

Cc1nc(SCc2csc(C)n2)c2c3c(sc2n1)CCCC3
inhibition [1]: 13.5% (inactive) | inhibition [2]: -7.63%

Clc1ccc(COc2ccc3ccccc3c2CNCc2cccnc2)c(Cl)c1
inhibition [1]: 73.9% (active) | inhibition [2]: 65.8%

Cn1c(NC(=O)c2ccccc2)nc2ccccc21
inhibition [1]: 98.3% (active) | inhibition [2]: 99.7%

COC(=O)COc1cccc(NC(=O)c2ccc(Cl)cc2)c1
inhibition [1]: 50% (active) | inhibition [2]: 72.5%

Cc1ccnc(NC(=O)COc2ccc([N+](=O)[O-])cc2)c1
inhibition [1]: -0.546% (inactive) | inhibition [2]: 11.9%

Cc1ccccc1Nc1nc(NCc2ccco2)c2ccccc2n1
inhibition [1]: -6.74% (inactive) | inhibition [2]: -22.5%

Cc1cccc(Nc2nnc(SCC(=O)Nc3cccnc3Cl)s2)c1
inhibition [1]: 3% (inactive) | inhibition [2]: 14.2%

c1ccc(-c2nc(NCCCn3ccnc3)c3oc4ccccc4c3n2)cc1
inhibition [1]: 98.9% (active) | inhibition [2]: 99.5%

CCn1c(NCc2c(O)ccc3ccccc23)nc2ccccc21
inhibition [1]: 77.8% (active) | inhibition [2]: 89%

O=C(Nc1nnc(-c2ccc3c(c2)CCCC3)o1)c1ccco1
inhibition [1]: 9.46% (inactive) | inhibition [2]: 22.5%

O=C(CCN1C(=O)c2ccccc2C1=O)Oc1cccc2cccnc12
inhibition [1]: 99.5% (active) | inhibition [2]: 100%

COc1ccccc1-c1cnn2c(Nc3cccc(Cl)c3)cc(C)nc12
inhibition [1]: 32.5% (active) | inhibition [2]: 72.2%

O=C(NCc1cccs1)c1cc2n(n1)C(C(F)(F)F)CC(c1ccc3c(c1)OCO3)N2 (stereo not given)
inhibition [1]: 2.08% (inactive) | inhibition [2]: -5.24%

Cc1ccc(CSCC(=O)Nc2ccc(Cl)c(Cl)c2)cc1
inhibition [1]: 2.65% (inactive) | inhibition [2]: 11.4%

COC(=O)COc1ccc2c(=O)c(Oc3ccccc3)c(C)oc2c1
inhibition [1]: 77.7% (active) | inhibition [2]: 88.9%

Cc1c(Cl)ccc2sc(N(CCCn3ccnc3)C(=O)c3ccco3)nc12
inhibition [1]: 98.6% (active) | inhibition [2]: 99.5%

CC1CCCN(CCC(=O)c2ccc(Br)cc2)C1 (stereo not given)
inhibition [1]: 72.2% (active) | inhibition [2]: 84.5%

CCCC(=O)Nc1cccc(-c2nc3ccccc3c(=O)o2)c1
inhibition [1]: 29.1% (active) | inhibition [2]: 52%

COc1ccc(C2=CC(c3c(C)nn(-c4ccccc4)c3Cl)n3nnnc3N2)cc1OC (stereo not given)
inhibition [1]: 99.1% (active) | inhibition [2]: 93.4%

CCOC(=O)COc1ccc(C(=O)Nc2ccc(F)cc2)cc1
inhibition [1]: 20.5% (active) | inhibition [2]: 42.4%

Cc1ccc(-n2cc(-c3ccccc3)c3c(NCc4cccnc4)ncnc32)cc1
inhibition [1]: 19.7% (inactive) | inhibition [2]: -7.61%

CCOC(=O)COc1ccc2c(=O)c(-c3ccc(OC)c(OC)c3)c(C(=O)OCC)oc2c1
inhibition [1]: 34.4% (active) | inhibition [2]: 64.4%

COc1cccc(NC(=O)CSc2nnc(-c3ccc(Br)cc3)o2)c1
inhibition [1]: 17.3% (inactive) | inhibition [2]: 19.2%

COC(=O)Cc1c(C)c2ccc(OCC(=O)OCc3ccccc3)c(C)c2oc1=O
inhibition [1]: 4.42% (active) | inhibition [2]: 54%

O=S1(=O)C=CC2ON=C(c3ccc(Cl)cc3)C21 (stereo not given)
inhibition [1]: 100% (active) | inhibition [2]: 98.3%

CSc1ccc(C(=O)C2CCCN(Cc3cc4ccccc4[nH]3)C2)cc1 (stereo not given)
inhibition [1]: 4.22% (inactive) | inhibition [2]: -24.7%

CCOc1ccc(-c2nnc(SCC(=O)Nc3cc(C)on3)o2)cc1
inhibition [1]: -1.63% (active) | inhibition [2]: 32.7%

Cc1ccccc1C(=O)Nc1sc(Cc2ccccc2)c(C)c1C(N)=O
inhibition [1]: -2.04% (inactive) | inhibition [2]: -9.31%

O=C(Nc1nnc(-c2ccccc2Cl)o1)c1cccc(Oc2ccccc2)c1
inhibition [1]: 94% (active) | inhibition [2]: 93.2%

Cc1ccccc1C(=O)Nc1nnc(-c2ccc(Cl)cc2)o1
inhibition [1]: 83.5% (active) | inhibition [2]: 90.7%

O=C1c2ccccc2C(=O)N1CCCCN(C(=O)c1cc([N+](=O)[O-])cc([N+](=O)[O-])c1)c1ccc(Cl)cc1
inhibition [1]: 97.2% (active) | inhibition [2]: 92.5%

c1ccc(CCNc2nc(-c3ccccn3)cs2)cc1
inhibition [1]: 87.2% (active) | inhibition [2]: 86.6%

CCOc1ccc(Nc2nc(NCc3ccco3)c3ccccc3n2)cc1
inhibition [1]: 65.7% (active) | inhibition [2]: 78.4%

Nc1ncnc(Sc2nc3ccccc3s2)c1[N+](=O)[O-]
inhibition [1]: 100% (active) | inhibition [2]: 99.4%

Cc1ccc(C(=O)Nc2sc3c(c2C(N)=O)CCC(C(C)(C)C)C3)c(C)c1 (stereo not given)
inhibition [1]: -2.03% (inactive) | inhibition [2]: -11.7%

O=C(CSc1nc2cc(Cl)ccc2o1)NCCc1ccccc1
inhibition [1]: 85.8% (active) | inhibition [2]: 53%

O=C(CSc1ccc(Cl)cc1)Nc1ccc(Cl)c(C(F)(F)F)c1
inhibition [1]: 0.0104% (inactive) | inhibition [2]: -15.8%

CC(=N/N=C1\NC(=O)C(Cc2ccc(F)cc2)S1)c1ccc(Cl)cc1 (stereo not given)
inhibition [1]: 8.19% (inactive) | inhibition [2]: -27.8%

Cc1ccc(C(=O)Nc2nnc(C3=COCCO3)o2)cc1
inhibition [1]: 11.3% (inactive) | inhibition [2]: -5.11%

Cc1ccc(NC(=O)C(C)NS(=O)(=O)c2ccc(Cl)cc2)cc1Cl (stereo not given)
inhibition [1]: 2.64% (inactive) | inhibition [2]: -8.36%

CCn1c(Sc2ncnc3ccccc23)nc2ccccc21
inhibition [1]: 33.7% (active) | inhibition [2]: 57.9%

O=C(OCn1nnc2ccccc2c1=O)c1ccccc1
inhibition [1]: 40.5% (active) | inhibition [2]: 44.9%

CCOC(=O)Cc1c(C)nc2c(-c3cccc(Br)c3)c[nH]n2c1=O
inhibition [1]: 98.3% (active) | inhibition [2]: 97.9%
